The nature of assay [1]: qHTS assay for small molecule agonists of the p53 signaling pathway (AID 651631; calls by dose curve; also: nearly all actives have a fitted effect of over 15% in size). The essentials:
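Agonist mode screen using a stably integrated beta-lactamase gene under p53 response elements in HCT-116 cells. Compound exposure lasts 16 h at 37 °C; fluorescence intensity is measured following 2 h FRET substrate loading.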
For orientation: In qHTS, concentration-response curves come from the screen itself.

Assay [2] can be described thus: qHTS assay for small molecules that induce genotoxicity in human embryonic kidney cells expressing luciferase-tagged ATAD5 (AID 651632). Also: nearly all actives have a fitted effect of over 15% in size. The essentials:
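ATAD5-luc HEK293T, 2,000 cells/well; cpd or DMSO pin-transferred; 16 hr, 37C/5% CO2; Amplite 30 min RT; luminescence.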

Assay [3] can be described thus: qHTS assay for small molecule agonists of the p53 signaling pathway - cell viability (AID 651633; calls by dose curve;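 also: p53RE-bla HCT reporter cells with a stable beta-lactamase p53 reporter; series mostly up to about 83 µM; nearly all actives have a fitted effect of over 30% in size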). The procedure, abridged:
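p53RE-bla cells were treated with compound for 16 hours at 37 C. Cytotoxicity was then measured as CellTiter-Glo luminescence after 30 min at room temperature.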

The nature of assay [4]: qHTS assay for small molecules that induce genotoxicity in human embryonic kidney cells expressing luciferase-tagged ATAD5 - cell viability (AID 651634; calls by dose curve; also: nearly all actives have a fitted effect of over 25% in size). The procedure, abridged:
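Fluorescence from CellTiter-Fluor, reporting protease activity within live cells, served as the viability read-out. HEK293T cells carrying luciferase-tagged ATAD5 had been treated with compound for 15.5 hr at 37C.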

Assay [5] can be described thus: qHTS assay for small molecule disruptors of the mitochondrial membrane potential (AID 720635). Also: potency is read from the fitted curve at half-maximal effect. The procedure, abridged:
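HepG2 cells exposed to compound 1 hr at 37C, then Mito-MPS dye 30 min. Ratio read of aggregate (540/590 nm) versus monomer (490/535 nm) fluorescence.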

Assay [6] can be described thus: qHTS assay to test for compound auto fluorescence at 590 nm (red) in HepG2 cells (AID 720674). The procedure, abridged: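 HepG2 cells, 2,000 per well in MEM with 10% FBS, attached overnight at 37 C, then got 23 nL compound or DMSO. After 1 hr at 37 C, 5% CO2, red fluorescence was read at 540/590 nm against Rose Bengal sodium as reference.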
A short description of assay [7]: qHTS assay to test for compound auto fluorescence at 535 nm (green) in HepG2 cells (AID 720675).
Assay [8] is described as follows: qHTS assay to test for compound auto fluorescence at 460 nm (blue) in HEK293 cells (AID 720678). The procedure, abridged:
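Blue-channel (Ex/Em 405/460 nm) intensity measured in HEK293 cultures after overnight compound exposure at 37C; signal expressed relative to triamterene. Cells plated 2,000 per well in 10% dialyzed FBS medium and allowed 4-5 hr to attach.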

Assay [9] can be described thus: qHTS assay to test for compound auto fluorescence at 590 nm (red) in HEK293 cells (AID 720679). The procedure, abridged:
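Red-channel autofluorescence (Ex/Em 540/590 nm; Rose Bengal sodium reference) was measured after overnight 37C, 5% CO2 exposure of attached HEK293 cells, 2,000 per well in medium with 10% dialyzed FBS.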

Assay [10] is described as follows: qHTS assay to test for compound auto fluorescence at 535 nm (green) in HEK293 cells (AID 720680).
Assay [11] in a line: qHTS assay to test for compound auto fluorescence at 460 nm (blue) in HEK293 cell free culture (AID 720681). The procedure, abridged:
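Compounds were added to cell-free DMEM with 10% FBS and fluorescence read directly. The blue channel used 405 nm excitation and 460 nm emission, with triamterene as the reference fluorophore.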

Assay [12] is described as follows: qHTS assay to test for compound auto fluorescence at 535 nm (green) in HEK293 cell free culture (AID 720682). The procedure, abridged: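 No cells present: wells hold DMEM supplemented with 10% FBS, into which compound or vehicle is pinned. Green emission is then recorded (485 nm excitation, 535 nm emission) and scaled to fluorescein.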
Assay [13] in a line: qHTS assay to test for compound auto fluorescence at 590 nm (red) in HEK293 cell free culture (AID 720683). The essentials:
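Cell-free wells of DMEM with 10% FBS received compound, and intrinsic fluorescence was read at excitation/emission 540/590 nm. Values expressed as equivalence to Rose Bengal sodium.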

Assay [14] is described as follows: qHTS assay to test for compound auto fluorescence at 590 nm (red) in HepG2 cell free culture (AID 720684). The procedure, abridged:
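Compound was pinned into wells holding MEM with 10% FBS and no cells, and red fluorescence was read at Ex/Em 540/590 nm. Signal is expressed as auto fluorescence equivalency relative to Rose Bengal sodium.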

A short description of assay [15]: qHTS assay to test for compound auto fluorescence at 460 nm (blue) in HepG2 cell free culture (AID 720685). The essentials: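 Compound (23 nL) or DMSO pinned into cell-free MEM with 10% FBS; blue fluorescence read at 405/460 nm excitation/emission, expressed as auto-fluorescence equivalency to triamterene.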
The nature of assay [16]: qHTS assay to test for compound auto fluorescence at 535 nm (green) in HepG2 cell free culture (AID 720686).
Assay [17] is described as follows: qHTS assay to test for compound auto fluorescence at 460 nm (blue) in HepG2 cells (AID 720687). The procedure, abridged: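 HepG2 cells in MEM with 10% FBS, attached overnight at 37 C, were exposed to compound or DMSO for 1 hr at 37 C, 5% CO2. Blue fluorescence was read at 405/460 nm, with triamterene as reference fluorophore.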
The target of assay [18] is Glucocorticoid receptor (Homo sapiens) (UniProt P04150). Kind of assay: qHTS assay to identify small molecule antagonists of the glucocorticoid receptor (GR) signaling pathway (AID 720692; active = well fitted inhibition curve with a large enough effect in the signal ratio in the repeat runs, not every such curve was filed as active; the % refers to the signal ratio; also: potency is read from the fitted curve at half-maximal effect). The procedure, abridged:
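HeLa GR-bla cells; cmpd + dex 5 nM final, 18 h 37 C; LiveBLAzer B/G FRET substrate 2 h RT; fluorescence intensity read. Antagonist mode, qHTS.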

Assay [19] is described as follows: qHTS assay for small molecule disruptors of the mitochondrial membrane potential - cell viability (AID 720634; calls by dose curve;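 also: human HepG2 liver cancer cells; series mostly up to about 83 µM; nearly all actives have a fitted effect of over 20% in size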). The essentials: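 Cells: HepG2, 2,000/well, attached overnight. Compound 1 hr, 37 C/5% CO2. +m-MPI dye, +CellTiter-Glo 30 min RT. Readout: luminescence (ATP).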
For assay [20], the target named is Glucocorticoid receptor (Homo sapiens) (UniProt P04150). Kind of assay: qHTS assay to identify small molecule agonists of the glucocorticoid receptor (GR) signaling pathway (AID 720691; active = well fitted activation curve with a large enough effect in the signal ratio in the repeat runs, not every such curve was filed as active; the % refers to the signal ratio). The procedure, abridged:
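Fluorescence intensity from LiveBLAzer B/G FRET substrate (2 h, room temperature) reports beta-lactamase expression driven by the glucocorticoid response element in GR-bla HeLa cells after 18 h compound exposure at 37 C.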

Values joined by “and” are separate entries in the source; they are usually repeats but may differ in a detail not shown here. Equal entries are not always repeated. Records with an inconclusive call do not appear. Active and inactive are the calls of the source. Unless noted, calls follow the shape of the dose curve; as a rule, active = well fitted curve in the direction sought with a large enough effect in the repeat runs; inconclusive = weak or mixed curves; inactive = no such curve, though single readings can be large; an effect the other way counts as inactive or inconclusive.

Chain of Glucocorticoid receptor (Homo sapiens) (P04150 whole entry, looked up): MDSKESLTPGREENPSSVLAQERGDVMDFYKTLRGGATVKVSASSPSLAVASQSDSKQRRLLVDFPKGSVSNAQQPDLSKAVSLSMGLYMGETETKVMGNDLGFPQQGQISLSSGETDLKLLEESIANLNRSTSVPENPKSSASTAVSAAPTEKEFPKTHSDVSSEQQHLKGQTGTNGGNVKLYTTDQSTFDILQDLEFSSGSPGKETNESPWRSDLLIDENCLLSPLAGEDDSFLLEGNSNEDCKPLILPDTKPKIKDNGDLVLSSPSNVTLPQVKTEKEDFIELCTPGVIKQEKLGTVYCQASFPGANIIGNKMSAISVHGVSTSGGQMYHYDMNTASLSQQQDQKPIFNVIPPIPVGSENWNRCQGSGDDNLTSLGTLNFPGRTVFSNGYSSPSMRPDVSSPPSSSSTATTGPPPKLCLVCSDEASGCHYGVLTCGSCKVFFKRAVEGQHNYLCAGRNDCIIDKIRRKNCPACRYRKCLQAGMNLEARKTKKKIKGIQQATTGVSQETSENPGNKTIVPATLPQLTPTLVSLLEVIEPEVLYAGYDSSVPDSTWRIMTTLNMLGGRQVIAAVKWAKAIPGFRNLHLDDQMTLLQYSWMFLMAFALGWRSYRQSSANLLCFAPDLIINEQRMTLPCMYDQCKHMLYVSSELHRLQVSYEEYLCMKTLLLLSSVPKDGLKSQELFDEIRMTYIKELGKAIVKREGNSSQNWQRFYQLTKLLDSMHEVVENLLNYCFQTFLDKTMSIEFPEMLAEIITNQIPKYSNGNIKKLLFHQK

As for `NC(=O)OCC(COC(N)=O)c1ccccc1`, the Potency entry in assay [1], in assay [2], in assay [3], in [4], in assay [5] and in assay [18] was “inactive” in each case. Also, the result in assay [6], in assay [7], in [8], in [9], in assay [10] and in assay [11] was inactive. Further, the result in assay [12], in assay [13], in assay [14], in [15], in [16] and in assay [17] was inactive.

For `C[C@]12CC[C@@H]3c4ccc(O)cc4C[C@@H](CCCCCCCCCS(=O)CCCC(F)(F)C(F)(F)F)[C@H]3[C@@H]1CC[C@@H]2O` (stereo not given in full), the Potency result in [1], in [2], in [3] and in assay [4] was “inactive” each time. Further, the Potency in assay [5] is 2.66 µM (active) and 2.73 µM (active); in assay [18] it was 1230 nM (active). The compound was classed as inactive in [6], in assay [7], in assay [8], in assay [9], in assay [10] and in assay [11]. For the same compound, the result in assay [12], in assay [13], in assay [14], in assay [15], in assay [16] and in assay [17] was inactive.

In the case of `CC(C)=CCC/C(C)=C/CO`, the Potency entry in assay [1], in assay [2], in [3], in assay [4], in [19] and in [18] was “inactive” throughout. The call in assay [6], in [7], in [8], in assay [9], in [10] and in assay [11] was inactive. In addition, the compound was called inactive in assay [12], in assay [13], in [14], in assay [15], in [16] and in [17].

For the compound `COCC(C)N` (stereo not given), the Potency result in [1], in [2], in assay [3], in assay [4], in assay [19] and in assay [5] was “inactive” throughout. Besides, the Potency result in [18] is “inactive”. Further, the call in [6], in [7], in assay [8], in assay [9], in assay [10] and in [11] was inactive. The outcome in [12], in assay [13], in assay [14], in assay [15], in assay [16] and in assay [17] was inactive.

With `CCN1CCCC1=O`, the Potency entry in [1], in assay [2], in [3], in assay [4], in assay [19] and in assay [5] was “inactive” in each case. For the same compound, the Potency entry in assay [20] and in [18] was “inactive” each time. Also, the result in assay [6], in assay [7], in [8], in assay [9], in assay [10] and in assay [11] was inactive. Also, the outcome in assay [12], in assay [13], in assay [14], in assay [15], in assay [16] and in assay [17] was inactive.

As for `O=C(O)CCCCC1CCSS1` (stereo not given), the Potency result in [1], in assay [2], in assay [3], in assay [4], in assay [5] and in assay [18] was “inactive” throughout. The call in assay [6], in assay [7], in [8], in assay [9], in assay [10] and in assay [11] was inactive. The compound was classed as inactive in assay [12], in assay [13], in assay [14], in assay [15], in [16] and in assay [17].

Regarding `C1CNCCN1`, the Potency entry in assay [1], in assay [2], in assay [3], in [4], in [19] and in [5] was “inactive” in each case. Besides, the Potency result in [18] was “inactive”. Also, the outcome in assay [6], in assay [7], in [8], in assay [9], in assay [10] and in assay [11] was inactive. The compound was classed as inactive in assay [12], in [13], in assay [14], in assay [15], in assay [16] and in assay [17].

(Values after PubChem BioAssay (Tox21).)
